Source: PubChem BioAssay (Tox21)
A number with no mark means an inactive call. Records with an inconclusive call do not appear. Where a call stands in place of a potency, no number is given. Active and inactive are the calls of the source. Unless noted, calls come from the whole dose curve; as a rule, active = well fitted curve in the direction sought with a large enough effect in the repeat runs; inconclusive = weak or mixed curves; inactive = no such curve, though single readings can be large; an effect the other way counts as inactive or inconclusive.

Experiments:
[1] = qHTS RealTime-Glo MT Cell Viability Assay in HEK293 cells - 0 hour (AID 1224880); note: top concentration of the series differs between compounds; nearly all actives have a fitted effect of over 45% in size
How it was run: (§1)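 Luminescence readout at each listed time point; HEK293, 600 cells/well, RealTime-Glo MT reagent added with cells; compounds pinned (23 nL in DMSO) after 5 h at 37 C; continuous culture at 37 C.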

[2] = A CellTox Green Cytotoxicity Assay to monitor cytotoxicity in HEK293 cells - 32 hour (AID 1224881); note: nearly all actives have a fitted effect of over 40% in size
How it was run: (§2)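 Read-out: fluorescence of a cell-impermeant cyanine dye staining DNA of dead cells, proportional to cytotoxicity. HEK293, 600 cells/well with reagent, compound (23 nL DMSO) added after 5 h; reads at 0, 8, 16, 24, 32, 40 h.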

[3] = A CellTox Green Cytotoxicity Assay to monitor cytotoxicity in HepG2 cells - 0 hour (AID 1224882); note: nearly all actives have a fitted effect of over 35% in size
How it was run: (§3)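 HepG2, 600 cells/well premixed w/ CellTox Green; 5 h settle, 37 C/5% CO2; pintool cpd add (DMSO); 37 C, 40 h; fluorescence read at 0, 8, 16, 24, 32, 40 h.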

[4] = A CellTox Green Cytotoxicity Assay to monitor cytotoxicity in HepG2 cells - 32 hour (AID 1224883); note: nearly all actives have a fitted effect of over 50% in size; note: potency is the fitted concentration of half-maximal effect
How it was run: as §3

[5] = A CellTox Green Cytotoxicity Assay to monitor cytotoxicity in HEK293 cells - 8 hour (AID 1224884); note: nearly all actives have a fitted effect of over 35% in size
How it was run: as §2

[6] = qHTS RealTime-Glo MT Cell Viability Assay in HepG2 cells - 16 hour (AID 1224885); note: nearly all actives have a fitted effect of over 50% in size; note: potency is the fitted concentration of half-maximal effect
How it was run: (§4)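 Cell number in HepG2 cultures estimated from NanoLuc luminescence generated by metabolic reduction of a prosubstrate by living cells. The homogeneous, nonlytic format allowed repeated reads at 0, 8, 16, 24, 32 and 40 h of compound exposure.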

[7] = qHTS RealTime-Glo MT Cell Viability Assay in HEK293 cells - 24 hour (AID 1224886); note: nearly all actives have a fitted effect of over 50% in size; note: potency is the fitted concentration of half-maximal effect
How it was run: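 Homogeneous bioluminescent viability format in HEK293 cells (600 cells/well). Following 5 h at 37 C/5% CO2, 23 nL compound was pintooled; the signal was measured repeatedly during 40 h incubation.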

[8] = qHTS RealTime-Glo MT Cell Viability Assay in HEK293 cells - 8 hour (AID 1224887); note: nearly all actives have a fitted effect of over 50% in size; note: potency is the fitted concentration of half-maximal effect
How it was run: as §1

[9] = A CellTox Green Cytotoxicity Assay to monitor cytotoxicity in HEK293 cells - 16 hour (AID 1224888); note: nearly all actives have a fitted effect of over 35% in size
How it was run: as §2

[10] = qHTS RealTime-Glo MT Cell Viability Assay in HepG2 cells - 0 hour (AID 1224889); note: nearly all actives have a fitted effect of over 50% in size
How it was run: as §4

[11] = A CellTox Green Cytotoxicity Assay to monitor cytotoxicity in HepG2 cells - 8 hour (AID 1224890); note: nearly all actives have a fitted effect of over 45% in size
How it was run: as §3

[12] = qHTS assay to identify small molecule antagonists of the estrogen receptor alpha (ER-alpha) signaling pathway using the BG1 cell line in the presence of 0.1 nM 17-beta-estradiol - cell viability counter screen (AID 1259241); note: nearly all actives have a fitted effect of over 40% in size
How it was run: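 VM7Luc4E2, 4,000 cells/well, phenol red-free medium + 10% charcoal-stripped FBS; 24 hr plating; cpd + 0.1 nM E2 final, 22 hr 37C/5% CO2; CellTiter-Fluor 30 min, fluorescence.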

[13] = target: Estrogen receptor (Homo sapiens) (UniProt P03372); assay: qHTS assay to identify small molecule antagonists of the estrogen receptor alpha (ER-alpha) signaling pathway using the BG1 cell line in the presence of 0.1 nM 17-beta-estradiol (AID 1259244); note: nearly all actives have a fitted effect of over 50% in size; note: potency is the fitted concentration of half-maximal effect
Chain of Estrogen receptor (Homo sapiens) (P03372 whole entry, looked up): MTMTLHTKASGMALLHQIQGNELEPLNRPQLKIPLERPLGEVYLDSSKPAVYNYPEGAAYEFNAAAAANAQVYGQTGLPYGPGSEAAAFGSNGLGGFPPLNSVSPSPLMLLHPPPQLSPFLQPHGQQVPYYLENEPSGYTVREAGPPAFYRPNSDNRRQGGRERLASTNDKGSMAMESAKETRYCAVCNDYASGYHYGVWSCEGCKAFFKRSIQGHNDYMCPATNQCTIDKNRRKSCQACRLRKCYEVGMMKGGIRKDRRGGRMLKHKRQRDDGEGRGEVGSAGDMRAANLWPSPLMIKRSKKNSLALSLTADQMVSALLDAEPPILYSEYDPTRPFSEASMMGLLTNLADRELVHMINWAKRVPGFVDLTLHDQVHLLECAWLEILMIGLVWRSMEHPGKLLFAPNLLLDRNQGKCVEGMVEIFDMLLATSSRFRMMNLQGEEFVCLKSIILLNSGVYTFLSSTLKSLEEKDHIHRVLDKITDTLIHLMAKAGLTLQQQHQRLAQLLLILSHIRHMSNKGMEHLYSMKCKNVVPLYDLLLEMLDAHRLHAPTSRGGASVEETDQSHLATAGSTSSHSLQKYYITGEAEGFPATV
How it was run: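 Luminescence after ONE-Glo (30 min, room temperature) measured ERE-luciferase activity in VM7Luc4E2 cells treated 22 h with compound and 0.1 nM final 17beta-estradiol as stimulator.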

[14] = qHTS assay to identify small molecule HDAC inhibitors (AID 1259364); note: potency is the fitted concentration of half-maximal effect;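 note: wild-type HCT-116 cells with endogenous class I/II HDAC activity; nearly all actives have a fitted effect of over 45% in size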
How it was run: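 HCT-116 (wild type), 1,500 cells/well, overnight; compound 2 hr 37C 5% CO2; HDAC-Glo I/II reagent 30 min RT; luminescence readout.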

[15] = qHTS assay to identify small molecule HDAC inhibitors - cell viability counter screen (AID 1259365)
How it was run: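 Luminescence from CellTiter-Glo, developed 30min at room temperature, reports viability of wild-type HCT-116 cells treated 2hr with compounds at 37 C and 5% CO2 after overnight plating.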

[16] = qHTS assay to identify small molecule agonists of the sonic hedgehog signaling (Shh) pathway - cell viability counter screen (AID 1259366); note: nearly all actives have a fitted effect of over 50% in size
How it was run: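 Cytotoxicity counter screen run in the same wells as the Shh reporter assay. NIH/3T3 cells carrying a Gli1 response element–driven luciferase were treated with DMSO-dissolved compounds for 24hr, and live-cell protease activity was measured with CellTiter-Fluor.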

[17] = qHTS assay to identify small molecule antagonists of the androgen receptor (AR) signaling pathway using the MDA cell line in the presence of 0.5 nM R1881 - cell viability counter screen (AID 1259242); note: nearly all actives have a fitted effect of over 45% in size
How it was run: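 Live-cell protease fluorescence, CellTiter-Fluor, 30 min at 37C. Cells: MDA-kb2, 3,000/well, preincubated 5 hr. Compounds plus 0.5 nM R1881 final, 16 hr, 37C, 0% CO2.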

[18] = qHTS assay to identify small molecule antagonists of the sonic hedgehog signaling (Shh) pathway - cell viability counter screen (AID 1259367); note: nearly all actives have a fitted effect of over 55% in size
How it was run: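 Conditioned medium drove Shh signaling in 3T3 Gli1-Luc cells exposed to compounds at 37C and 5% CO2. Viability was determined from CellTiter-Fluor fluorescence, with reagent incubated 1 hr after 23 hr of treatment.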

[19] = target: Androgen receptor (Homo sapiens) (UniProt P10275); assay: qHTS assay to identify small molecule antagonists of the androgen receptor (AR) signaling pathway using the MDA cell line in the presence of 0.5 nM R1881 (AID 1259243); note: nearly all actives have a fitted effect of over 50% in size; note: potency is the fitted concentration of half-maximal effect
Chain of Androgen receptor (Homo sapiens) (P10275 whole entry, looked up): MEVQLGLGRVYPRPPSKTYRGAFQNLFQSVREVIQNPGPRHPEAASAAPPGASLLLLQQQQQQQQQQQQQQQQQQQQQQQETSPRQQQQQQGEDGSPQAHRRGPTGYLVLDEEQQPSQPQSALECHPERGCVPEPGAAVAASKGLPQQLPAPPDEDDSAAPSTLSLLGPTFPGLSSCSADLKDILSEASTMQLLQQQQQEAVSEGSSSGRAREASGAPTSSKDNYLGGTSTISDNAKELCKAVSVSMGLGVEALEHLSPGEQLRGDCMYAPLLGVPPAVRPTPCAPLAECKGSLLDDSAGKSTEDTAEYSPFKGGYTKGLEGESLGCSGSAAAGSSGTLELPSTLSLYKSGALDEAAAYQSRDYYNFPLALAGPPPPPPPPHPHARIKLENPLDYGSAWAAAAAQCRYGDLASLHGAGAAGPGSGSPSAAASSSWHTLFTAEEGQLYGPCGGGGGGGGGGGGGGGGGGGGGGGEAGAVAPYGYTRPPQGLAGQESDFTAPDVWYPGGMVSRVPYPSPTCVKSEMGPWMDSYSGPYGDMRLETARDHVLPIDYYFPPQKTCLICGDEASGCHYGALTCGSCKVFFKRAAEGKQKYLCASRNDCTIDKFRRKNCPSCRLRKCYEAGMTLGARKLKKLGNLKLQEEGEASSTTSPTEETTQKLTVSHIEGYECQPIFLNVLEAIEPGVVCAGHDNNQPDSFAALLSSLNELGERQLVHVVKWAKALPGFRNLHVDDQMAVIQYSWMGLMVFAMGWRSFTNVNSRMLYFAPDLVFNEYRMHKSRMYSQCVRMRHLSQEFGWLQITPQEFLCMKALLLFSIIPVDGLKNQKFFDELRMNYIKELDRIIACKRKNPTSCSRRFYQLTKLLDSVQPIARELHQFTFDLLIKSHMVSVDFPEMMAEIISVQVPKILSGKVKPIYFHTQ
How it was run: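 MDA-kb2, MMTV-luc (AR/GR elements); 3,000 cells/well; cpd + 0.5 nM R1881 final; 16 hr 37C, 0% CO2; ONE-Glo 30 min RT; luminescence.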

[20] = qHTS assay to identify small molecule phospholipidosis (PLD) inducers (AID 1259344; active = well fitted curve in the direction sought with a large enough effect; an effect the other way counts as inactive or inconclusive)
How it was run: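 After 4 h attachment on collagen I, HepG2 cells were dosed with compound alongside LipidTOX Red, kept 24 h at 37 C, fixed, and imaged for lamellar phospholipid pits.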

Structure (SMILES)	Potency [1]	Potency [2]	Potency [3]	Potency [4]	Potency [5]	Potency [6]	Potency [7]	Potency [8]	Potency [9]	Potency [10]	Potency [11]	Potency [12]	Potency [13]	Potency [14]	Potency [15]	Potency [16]	Potency [17]	Potency [18]	Potency [19]	Potency [20]
c1ccc(C[n+]2cccc3ccccc32)cc1	inactive	inactive	inactive	inactive	inactive	inactive	inactive	inactive	inactive	inactive	inactive	inactive	27.3 µM (active)	inactive	inactive	inactive	–	–	–	–
C=C(C)C(=O)OCCCCCCCCCCCCC	inactive	inactive	inactive	inactive	inactive	inactive	inactive	inactive	inactive	inactive	inactive	inactive	–	inactive	inactive	–	inactive	inactive	–	–
CCOc1ccc(Cc2nccc3cc(OCC)c(OCC)cc23)cc1OCC	inactive	inactive	inactive	5.35 µM (active)	inactive	19 µM (active)	7.56 µM (active)	10.7 µM (active)	inactive	–	inactive	inactive	8.41 µM (active)	inactive	inactive	inactive	–	inactive	10.6 µM (active)	inactive
CC1CC(C)C(=O)C1=O (centres undefined)	inactive	inactive	inactive	inactive	inactive	inactive	13.8 µM (active)	inactive	inactive	inactive	inactive	inactive	–	inactive	inactive	inactive	inactive	inactive	–	–
O=C=Nc1ccc(Cl)c(Cl)c1	inactive	inactive	inactive	inactive	inactive	inactive	inactive	inactive	inactive	inactive	inactive	inactive	–	inactive	–	inactive	inactive	inactive	–	–
CCCCCC[C@@H](O)C/C=C\CCCCCCCC(=O)O	inactive	inactive	inactive	inactive	inactive	inactive	inactive	inactive	inactive	–	inactive	inactive	–	inactive	inactive	inactive	inactive	inactive	–	inactive
O=C1c2ccccc2C(=O)C1c1ccc(Br)cc1	inactive	inactive	inactive	inactive	inactive	inactive	inactive	inactive	–	inactive	inactive	inactive	inactive	18.8 µM (active)	inactive	inactive	inactive	inactive	inactive	inactive
